{
  "source": "PubChem BioAssay AID488969",
  "about": "(Vanderbilt High Throughput Screening Facility, 2010)",
  "note": "The full ranking holds about 110,000 compounds; the median of “z-score” is about -0.1, and the highest 2% start at about 2. The full list was thinned out, with the highest values kept by preference. Active and inactive are the calls of the source.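 How the source made its calls: active means z-score in the third read window above 3 or below -3; inactive means the rest.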",
  "data": [
    {"molecular_target": "Metabotropic glutamate receptor 8 (Rattus norvegicus) (UniProt P70579)", "sequence (P70579 whole entry, looked up)": "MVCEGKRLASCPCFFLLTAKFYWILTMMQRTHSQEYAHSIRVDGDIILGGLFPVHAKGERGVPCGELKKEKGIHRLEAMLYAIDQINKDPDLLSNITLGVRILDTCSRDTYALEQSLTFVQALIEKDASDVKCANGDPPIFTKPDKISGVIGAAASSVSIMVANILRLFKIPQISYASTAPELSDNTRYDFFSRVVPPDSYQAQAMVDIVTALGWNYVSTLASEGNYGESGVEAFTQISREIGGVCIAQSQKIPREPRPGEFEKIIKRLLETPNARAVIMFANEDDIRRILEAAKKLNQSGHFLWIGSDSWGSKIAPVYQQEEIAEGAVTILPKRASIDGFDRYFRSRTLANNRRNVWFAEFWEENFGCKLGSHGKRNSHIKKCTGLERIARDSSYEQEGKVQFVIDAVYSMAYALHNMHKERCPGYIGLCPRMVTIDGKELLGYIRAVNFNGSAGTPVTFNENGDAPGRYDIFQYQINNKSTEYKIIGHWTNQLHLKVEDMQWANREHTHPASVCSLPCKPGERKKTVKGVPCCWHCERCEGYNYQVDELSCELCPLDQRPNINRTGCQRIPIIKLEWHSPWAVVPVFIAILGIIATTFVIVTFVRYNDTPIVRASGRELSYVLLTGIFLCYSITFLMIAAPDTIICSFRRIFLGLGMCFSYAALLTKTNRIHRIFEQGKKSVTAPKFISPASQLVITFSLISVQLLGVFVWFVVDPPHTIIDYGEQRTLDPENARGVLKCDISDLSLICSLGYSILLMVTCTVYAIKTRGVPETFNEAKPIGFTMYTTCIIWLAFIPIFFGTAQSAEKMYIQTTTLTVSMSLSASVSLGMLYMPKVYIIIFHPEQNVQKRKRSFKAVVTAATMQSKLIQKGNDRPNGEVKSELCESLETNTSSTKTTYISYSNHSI", "assay": "rat mGluR8 modulators via GIRK flux, primary screen, cell-based, thallium flux, HTS (AID 488969)", "settings": "HEK293 rat mGluR8, GIRK (G protein-gated inwardly rectifying potassium channel) thallium flux, FluoZin2; at 10 µM; stronger effect = higher value; submaximal glutamate (EC20) added with thallium", "values": [
      {"compound": "CN(C(=O)c1ccncc1)c1nnc(-c2cnccn2)s1", "z-score": -0.251},
      {"compound": "CCOC(=O)c1c(NC(=O)C2C3C=CC(CC3)C2C(=O)O)sc(C)c1C", "note": "(stereo not given)", "z-score": 0.959},
      {"compound": "Cc1ccc(NC(=O)C(NC2CCCc3ccccc32)c2ccccc2)c([N+](=O)[O-])c1", "note": "(stereo not given)", "z-score": 2.09},
      {"compound": "O=[N+]([O-])c1ccc(-c2cn(-c3ccccc3)c(=S)[nH]2)cc1", "z-score": -0.00967},
      {"compound": "S=c1[nH]nc(-c2ccncc2)n1/N=C/c1ccccc1", "z-score": -0.00784},
      {"compound": "Cn1c(NC(=O)c2cccs2)c(-c2cccs2)c(=O)c2ccccc21", "z-score": 0.899},
      {"compound": "Cc1ccc(SCCCn2cncn2)cc1", "z-score": -0.0811},
      {"compound": "COC(=O)c1ccc(OC(=O)c2ccco2)cc1", "z-score": 0.696},
      {"compound": "CC1(C)CC(NS(=O)(=O)c2ccc(S(=O)(=O)N3CCOCC3)cc2)CCO1", "note": "(stereo not given)", "z-score": 2.05},
      {"compound": "CCOC(=O)c1ccc(NC(=O)CN2C(=O)C(C)SC(C)C2=O)cc1", "note": "(stereo not given)", "z-score": -0.088},
      {"compound": "COc1cc2[nH]c(=S)n(CCN3CCOCC3)c(=O)c2cc1OC", "z-score": -0.262},
      {"compound": "O=S(=O)(Cc1ccccc1)N1CCCC(c2nc(-c3ccc(F)cc3)no2)C1", "note": "(stereo not given)", "z-score": -0.449},
      {"compound": "CCOC(=O)N1CCC(NC(=O)C2CCN(c3ccc(N4CCOCC4)nn3)CC2)CC1", "z-score": -0.202},
      {"compound": "O=C(N1CCN(c2ccccc2)CC1)C12CC3CC(CC(C3)C1)C2", "z-score": -0.202},
      {"compound": "O=c1c2ccccc2c(-c2ccccc2)nn1Cc1ccc(Cl)cc1", "z-score": -0.152},
      {"compound": "COC(=O)Nc1nnc(Cc2ccccc2)s1", "z-score": -0.412},
      {"compound": "NC(=O)N1CCN(C(=O)c2ccco2)CC1", "z-score": 0.536},
      {"compound": "COCCOC(=O)C(C#N)c1nc2ccccc2nc1N1CCCC1", "note": "(stereo not given)", "z-score": -0.268},
      {"compound": "COc1cccc(/C=N/n2cnc3ccccc32)c1OC", "z-score": -0.147},
      {"compound": "CN1C(=O)NC(c2ccccc2)C2=C1CN(CCc1ccccc1)C2=O", "note": "(stereo not given)", "z-score": 0.0172},
      {"compound": "Cc1ccc(NC(=O)NNC(=O)c2cccs2)cc1", "z-score": 0.53},
      {"compound": "Cc1ccc(C)c(Cn2nnc3c(=O)[nH]c(C4CCCN(C(=O)C5CCCCC5)C4)nc32)c1", "note": "(stereo not given)", "z-score": -0.651},
      {"compound": "O=c1ccc2cc(S(=O)(=O)Nc3ccc(F)cc3)ccc2o1", "z-score": -0.226},
      {"compound": "CCCC(=O)Nc1cccc(NC(=S)NC(=O)C(C)Oc2ccc(Cl)cc2Cl)c1", "note": "(stereo not given)", "z-score": -0.0105},
      {"compound": "CC(CCc1ccccc1)NC(=O)C(Cc1ccccc1)NS(=O)(=O)c1cccs1", "note": "(stereo not given)", "z-score": -0.446},
      {"compound": "C=CCC(NCc1ccccc1)c1ccco1", "note": "(stereo not given)", "z-score": 2.42},
      {"compound": "O=C(Nc1ccccc1C(=O)N/N=C/c1ccco1)c1ccc(Cl)cc1", "z-score": 0.162},
      {"compound": "CCn1c(CSc2nc3ccccc3s2)n[nH]c1=S", "z-score": 0.155},
      {"compound": "COc1ccc2nc(N3C(=O)CC(Cc4ccc(Cl)cc4)C3=O)sc2c1", "note": "(stereo not given)", "z-score": -0.21},
      {"compound": "O=C(NCc1ccccc1F)c1cccs1", "z-score": -0.158},
      {"compound": "O=c1[nH]cnc2cc(Cl)ccc12", "z-score": -0.0535},
      {"compound": "O=C(Cn1nnc(-c2ccccc2F)n1)NCCc1ccccc1", "z-score": -0.146},
      {"compound": "COc1ccc(OCC(=O)NC(=S)Nc2ccc(N3CCOCC3)c(Cl)c2)cc1", "z-score": 2.19},
      {"compound": "COc1ccc(OC)c(Nc2ncnc3c2cnn3-c2ccccc2)c1", "z-score": -0.143},
      {"compound": "Cc1ccc(S(=O)(=O)NC(=NCC(=O)O)c2ccc(F)cc2)cc1", "z-score": 0.317},
      {"compound": "Cc1sc2nc(C3CC3)nc(SCC(=O)NCc3ccco3)c2c1C", "z-score": 0.399},
      {"compound": "COC(=O)c1ccc(NC(=S)NC(=O)c2c(Cl)cnn2C)cc1", "z-score": "10.1 (active)"},
      {"compound": "O=C(NCc1ccco1)c1ccc(S(=O)(=O)c2cccc(S(=O)(=O)N3CCOCC3)c2)cc1", "z-score": 0.0723},
      {"compound": "O=S(=O)(Nc1cccnc1)c1ccc2c(c1)OCCO2", "z-score": -0.833},
      {"compound": "C=CCn1c(SCn2nnc3ccccc3c2=O)nnc1-c1ccc(Br)cc1", "z-score": 0.482},
      {"compound": "Cc1cc(C)n(C(=O)CNC(=O)C(c2ccccc2)c2ccccc2)n1", "z-score": -0.473},
      {"compound": "COc1cc2cnc(Cl)nc2cc1OC", "z-score": -0.182},
      {"compound": "Cc1nc(-c2ccccc2)sc1C(=O)CSc1ccc(Br)cc1", "z-score": -0.108},
      {"compound": "Cc1cc([N+](=O)[O-])ccc1NC(=S)NC(=O)C(c1ccccc1)c1ccccc1", "z-score": 0.175},
      {"compound": "CC(C)c1nc(NCc2ccccc2)c(C#N)c2c1CCCC2", "z-score": -0.133},
      {"compound": "CCc1cccc(NC(=O)CCSCCC(=O)Nc2cccc(CC)c2)c1", "z-score": "3.02 (active)"},
      {"compound": "CCOC(=O)c1ccc(Oc2c(C)oc3cc(OS(C)(=O)=O)ccc3c2=O)cc1", "z-score": -0.214},
      {"compound": "CN(C)CCCOc1ccc(C(C)(C)c2ccccc2)cc1", "z-score": "3.07 (active)"},
      {"compound": "Nc1cc(=O)[nH]c(SCc2cccc(Cl)c2)n1", "z-score": -0.406},
      {"compound": "CCOc1ccccc1N1CCN(C(=S)NC(=O)C23CC4CC(CC(C4)C2)C3)CC1", "z-score": "4.1 (active)"},
      {"compound": "O=C(N1CCOCC1)N1CCN(C(=O)N2CCOCC2)CC1", "z-score": -0.108},
      {"compound": "O=C(NC(=S)N(CCCCO)C1CCCCC1)c1sc2ccccc2c1Cl", "z-score": "9.88 (active)"},
      {"compound": "CCNc1ccc(S(=O)(=O)N(C)C)cc1NCC(=O)Nc1ccc(Br)cc1F", "z-score": -0.257},
      {"compound": "COCCNC(=O)CN1C(=O)CSc2ncccc21", "z-score": "3.57 (active)"},
      {"compound": "Cn1c(SCc2cccc3ccccc23)nnc1-c1ccco1", "z-score": 2.15},
      {"compound": "Cc1cc(NCCCN(C)C)n2nc(-c3cccs3)cc2n1", "z-score": -0.0105},
      {"compound": "COC(=O)c1nnn(CC(=O)Nc2cccc(Cl)c2C)c1C(=O)OC", "z-score": -0.193},
      {"compound": "O=C(COC(=O)c1cn(-c2ccccc2)nc1-c1ccccc1)c1ccc([N+](=O)[O-])cc1", "z-score": -0.413},
      {"compound": "O=S(=O)(Nc1cc(Cl)ccn1)c1ccc(Cl)cc1", "z-score": 0.404},
      {"compound": "C(=N\\N1CCN(Cc2ccccc2)CC1)/c1cccs1", "z-score": -0.298},
      {"compound": "Cc1ccc(-c2cc(C(=O)N3CCN(C(=O)c4ccco4)CC3)no2)cc1", "z-score": -0.304},
      {"compound": "Cc1ccc(CN=C2Nc3ccccc3CS2)cc1", "z-score": -0.225},
      {"compound": "Cc1cccc(NC(=S)NNC(=O)c2csc3c2CCC(C)C3)c1", "note": "(stereo not given)", "z-score": "9.39 (active)"},
      {"compound": "Cc1ccc(C)c(NC(=O)CS(=O)(=O)c2cn(C)c3ccccc23)c1", "z-score": 0.61},
      {"compound": "O=C(Nc1ccncc1)c1cccc(F)c1", "z-score": 0.415},
      {"compound": "O=c1c2ccccc2[nH]c(=S)n1C1CCCCC1", "z-score": "12.5 (active)"},
      {"compound": "CCCCn1c(SCC(=O)NCc2ccco2)nc2c(sc3ccccc32)c1=O", "z-score": -0.00992},
      {"compound": "COc1cc(/C=C2/SC(N)=NC2=O)ccc1Oc1ccc([N+](=O)[O-])cc1[N+](=O)[O-]", "z-score": -0.644},
      {"compound": "CCCCN(CCCC)C(=S)N/N=C/c1c(C)[nH]n(-c2ccccc2)c1=O", "z-score": "10.4 (active)"},
      {"compound": "Nc1nnc(Cc2ccccc2)s1", "z-score": -0.122}
    ]}
  ]
}
